Experimental data as given in PubChem BioAssay (NCI).
This is part of a sample that, as a whole, favours compounds with a hit. Of some 83,000 tested, about 20% had one in any assay.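 The endpoint reported here, percent growth, reads 100 for growth as untreated, 0 for no net growth and -100 for all cells dead.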 Unmarked numbers belong to inactive results. The source made the active and inactive calls.

Test system: NCI-H460 lung
Assay: NCI-60 one-dose screen, 48 h (100 = growth as untreated, 0 = no growth, -100 = all killed)
Settings: 10 µM
Method: Growth inhibition of the NCI-H460 human Non-Small Cell Lung tumor cell line is measured as a screen for anti-cancer activity. Cells are grown in 96 well plates and exposed to the test compound for 48 hours. Compounds are tested at a single concentration, which is 10^-5 M for most compounds. The reported endpoint is percent growth (GI% or GIPRCNT), where numbers from 0 - 100% represent growth inhibition, and numbers from -100% - 0 represent cell death. For example, a value of 40 represents 60% growth inhibition. A value of 0 means no net growth occurred over the course of the experiment. A value of -40 indicates 40% of cells at the beginning of the experiment died by the end of the experiment. A value of -100 means all cells are dead at the end of the experiment.
NCI-60 Human Tumor Cell Lines Screen was performed using the standard one-dose NCI protocol, which is described in more detail at https://dtp.cancer.gov/discovery_development/nci-60/default.htm.
Compounds with GIPRCNT values below 10 were considered active. Activity score was based on GIPRCNT using the following formula: […]
Score is 0 for GIPRCNT values of 100 or above, 50 for GIPRCNT values of 0, and 100 for GIPRCNT values of -100.

Structure (SMILES)	growth
Cc1nc2scc(-c3ccc(Cl)cc3)n2c(=O)c1CCN1CCOCC1	107%
O=C(Nc1cccc(F)c1)Nc1cccc(Cl)c1	56%
COc1ccc(Cn2cc3c(c2-c2cc(OC)c(OC)c(OC)c2)CCc2cnoc2-3)cc1N	-9.29% (active)
COc1cccc(C(=O)N(c2ccc(F)c(F)c2)C(C(=O)NC(C)(C)C)c2cc3c(C)cc(C)cc3nc2Cl)c1 (stereo not given)	64.1%
COc1ccc(C2C=C(c3ccc(Cl)c(Cl)c3)N=C3SC(C)=CN32)cc1OC (stereo not given)	70.2%
Nc1cc2c(cc1Cl)-c1ccc(Cl)cc1C2=O	96.6%
O=C/C=C/c1ccc([N+](=O)[O-])cc1Cl	112%
O=C1CC(c2cccc(-c3cccnc3)c2)=Nc2ccc(Br)cc2N1	24.3%
COc1ccc(Cn2cc3c(c2-c2cc(OC)c(OC)c(OC)c2)CCc2cnoc2-3)cc1[N+](=O)[O-]	7.93% (active)
Cc1nc2cc(-n3c(-c4ccc(F)cc4)nc4ccccc4c3=O)ccc2n1Cc1ccccc1	-38.9% (active)
C[C@]12CC[C@H]3[C@@H](CC=C4C[C@@H](O)CC[C@@]43C)[C@@H]1CC[C@@H]2C(=O)C/C=N/O	97.9%
COc1cccc2c1O/C(=C\c1ncc([N+](=O)[O-])n1C)C2=O	-34.1% (active)
Nc1ncncc1-c1ccc(F)cc1	110%
COc1c(-c2c3sc(=O)[nH]c3nc3c2c(=O)[nH]n3C(C)C)cc2c(c1OC)OCO2	107%
O=S(=O)(NCCO)c1ccc(OCCOc2ccc(S(=O)(=O)NCCO)cc2)cc1	111%
COc1ccc(-n2nnc3c(sc4ccccc43)c2=O)cc1	-18.2% (active)
Nc1nc(SCC#CCCl)c2[nH]cnc2n1	29%
Cc1cc(C)c(C(=O)OC(C)CNC2CCCCC2)c(C)c1 (stereo not given)	98%
COc1ccc(-c2nc(NC(=O)CS(=O)(=O)c3ccc(F)cc3)sc2C)cc1	59.2%
CCCCc1ccc(NC(=O)N(CCCl)N=O)cc1	102%

Structure (SMILES)	growth
COC(=O)c1cnc2c(c1)Oc1ccc(Cl)cc1-c1cc(C)nn1-2	29.5%
CCN(CC)CC(O)Cc1ccc(OC)cc1 (stereo not given)	117%
Oc1cc(O)c(Br)cc1Br	108%
O=C(Nc1cccc([N+](=O)[O-])c1)NN1CCCCCC1	91.2%
COC1OC2COC(c3ccccc3)OC2C(=O)C1NC(=O)c1ccccc1 (stereo not given)	97.2%
COC(=O)[C@]12CC[C@@H](C)[C@H](C)[C@@H]1C1=CC[C@@H]3[C@@]4(C)C/C(=N\O)[C@H](O)[C@@]5(C)COC(=C45)C[C@@]3(C)[C@]1(C)CC2	-76.5% (active)
N=C(N)c1ccc(-c2ccc(-c3ccccc3)s2)s1	-70% (active)
O=C(Nc1cccc(-c2nc3ccccc3[nH]2)c1)c1cccc(NC(=O)c2ccco2)c1	91.6%
COc1cccc2c1C(=O)c1c(O)c3c(c(O)c1C2=O)C[C@@](O)(C(=O)COC(=O)c1cccnc1)C[C@@H]3OC1CC(N)C(O)C(C)O1 (stereo not given in full)	4.13% (active)
Cc1cc(C)c2c(Nc3ncnc4c3sc3nc(C)cc(C)c34)n[nH]c2n1	104%
CCN(CC)CC(O)CNc1ccnc2cc(Cl)c(Cl)cc12 (stereo not given)	100%
COC(=O)c1cnc2c(c1)Oc1ccccc1-c1ccnn1-2	104%
Fc1cc(-c2ncc(-c3cc(F)c(F)c(F)c3)c(NC3CCCCCC3)n2)cc(F)c1F	102%
CCC(CCNc1cc(OC)cc2cccnc12)CN1C(=O)c2ccccc2C1=O (stereo not given)	138%
NS(=O)(=O)c1ccc(N2N=C(c3ccc(-c4ccccc4)cc3)CC2c2ccc(Cl)cc2)cc1 (stereo not given)	70.1%
CCCCNC(=O)Oc1ccc(/C(=C(\C)c2ccc(OC)cc2)c2ccc(OCCN3CCCCC3)cc2)cc1	34.6%
COc1ccccc1S(=O)(=O)Nc1ccc2c(c1)CN(C)C(=O)N2	55.8%
Cc1cc(C#Cc2ccccc2)ccc1-n1c(/C=C/c2cc(O)ccc2O)nc2ccccc2c1=O	-48.5% (active)
Cc1cc(C)c2nc(C)c(C)[n+]([O-])c2c1	115%
O=C(Nc1ccc(Oc2ccc(Nc3nc4ccccc4s3)cc2)cc1)Nc1ccc(Cl)c(Cl)c1	15.8%
